From PubChem BioAssay (Tox21)
The source made the active and inactive calls. Entries that show only a call come without a potency. Unless noted, calls follow the shape of the dose curve; as a rule, active = well fitted curve in the direction sought with a large enough effect in the repeat runs; inconclusive = weak or mixed curves; inactive = no such curve, though single readings can be large; an effect the other way counts as inactive or inconclusive.

Columns and labels:
[1] = qHTS assay to identify small molecule antagonists of the glucocorticoid receptor (GR) signaling pathway - cell viability counter screen (AID 720693); also: nearly all actives have a fitted effect of over 55% in size; also: potency is read from the fitted curve at half-maximal effect
[2] = qHTS assay for identifying genotoxic compounds that show differential cytotoxicity against isogenic chicken DT40 cell lines with known DNA damage response pathways - wild type cell line (AID 743012); also: nearly all actives have a fitted effect of over 60% in size; also: potency is read from the fitted curve at half-maximal effect
Procedure, shortened: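 Wild type DT40, 300 cells/well, ~0.5 h settle at 37 C/5% CO2; compounds in DMSO added by pintool; 40 h at 37 C/5% CO2; CellTiter-Glo, 30 min RT; luminescence.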

[3] = qHTS assay for identifying genotoxic compounds that show differential cytotoxicity against isogenic chicken DT40 cell lines with known DNA damage response pathways - Rad54/Ku70 mutant cell line (AID 743015); also: nearly all actives have a fitted effect of over 60% in size; also: potency is read from the fitted curve at half-maximal effect
[4] = molecular target: Androgen receptor (Homo sapiens) (UniProt P10275); experiment: qHTS assay to identify small molecule antagonists of the androgen receptor (AR) signaling pathway (AID 743035; active = well fitted inhibition curve with a large enough effect in the signal ratio in the repeat runs, not every such curve was filed as active; inconclusive = weak or mixed curves, or effect the other way; inactive = no such curve, though single readings can be large or run the other way; the % refers to the signal ratio; also: potency is read from the fitted curve at half-maximal effect)
Sequence of Androgen receptor (Homo sapiens) (P10275 whole entry, looked up): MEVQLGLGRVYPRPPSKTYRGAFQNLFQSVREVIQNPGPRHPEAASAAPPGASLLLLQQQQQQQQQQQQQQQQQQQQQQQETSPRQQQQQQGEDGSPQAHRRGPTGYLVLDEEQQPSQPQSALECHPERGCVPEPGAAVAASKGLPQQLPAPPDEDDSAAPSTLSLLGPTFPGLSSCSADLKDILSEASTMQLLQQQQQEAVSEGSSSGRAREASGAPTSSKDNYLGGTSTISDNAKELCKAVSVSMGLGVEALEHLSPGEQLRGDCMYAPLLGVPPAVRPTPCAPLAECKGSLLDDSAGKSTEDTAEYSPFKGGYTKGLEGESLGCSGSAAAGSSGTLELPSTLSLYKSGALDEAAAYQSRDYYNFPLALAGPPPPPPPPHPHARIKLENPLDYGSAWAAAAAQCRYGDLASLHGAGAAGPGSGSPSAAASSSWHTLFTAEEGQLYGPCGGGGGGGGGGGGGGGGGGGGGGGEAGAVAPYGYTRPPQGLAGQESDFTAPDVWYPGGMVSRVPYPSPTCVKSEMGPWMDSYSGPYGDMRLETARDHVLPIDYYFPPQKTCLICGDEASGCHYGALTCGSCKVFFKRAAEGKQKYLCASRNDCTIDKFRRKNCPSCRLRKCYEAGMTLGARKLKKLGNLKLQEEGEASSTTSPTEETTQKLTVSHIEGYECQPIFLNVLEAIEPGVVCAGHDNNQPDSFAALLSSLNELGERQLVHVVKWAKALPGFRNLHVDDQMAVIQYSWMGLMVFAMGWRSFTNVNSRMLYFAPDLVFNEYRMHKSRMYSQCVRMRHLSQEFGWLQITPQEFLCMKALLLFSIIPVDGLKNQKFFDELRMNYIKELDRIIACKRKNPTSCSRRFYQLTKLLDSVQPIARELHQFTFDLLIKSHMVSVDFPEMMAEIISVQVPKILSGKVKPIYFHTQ
Procedure, shortened: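 Fluorescence from a beta-lactamase FRET substrate (LiveBLAzer B/G, 2 h, room temperature) measured inhibition of R1881-stimulated signaling in GeneBLAzer AR-UAS-bla HEK293 cells exposed to compound for 16 h at 37C.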

[5] = molecular target: Androgen receptor (Homo sapiens) (UniProt P10275); experiment: qHTS assay to identify small molecule agonists of the androgen receptor (AR) signaling pathway using the MDA cell line (AID 743040; also: nearly all actives have a fitted effect of over 20% in size)
Procedure, shortened: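 MDA-kb2 breast carcinoma cells carrying MMTV-luciferase (responsive to AR and GR), plated 5 h then treated 16 h with compounds at 37C, 0% CO2. Read-out was ONE-Glo luminescence after 30 min at room temperature.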

[6] = qHTS assay to identify small molecule antagonists of the androgen receptor (AR) signaling pathway using the MDA cell line - cell viability counter screen (AID 743041; also: nearly all actives have a fitted effect of over 45% in size; also: potency is read from the fitted curve at half-maximal effect)
Procedure, shortened: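 MDA-kb2 AR-luc cells (MMTV-luciferase, AR/GR responsive) treated with compounds plus R1881 agonist for 16 h at 37C. CellTiter-Fluor added at 15.5 h; fluorescence read after 30 min in the same wells.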

[7] = molecular target: Androgen receptor (Homo sapiens) (UniProt P10275); experiment: qHTS assay to identify small molecule antagonists of the androgen receptor (AR) signaling pathway using the MDA cell line (AID 743042; also: nearly all actives have a fitted effect of over 55% in size; also: potency is read from the fitted curve at half-maximal effect)
Procedure, shortened: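 MDA-kb2 breast carcinoma cells carrying MMTV-luciferase (AR/GR responsive) were co-treated with compounds and the agonist R1881 for 16 h at 37C. Inhibition read as ONE-Glo luminescence; CellTiter-Fluor fluorescence measured in parallel for cytotoxicity.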

[8] = qHTS assay to identify small molecule antagonists of the thyroid receptor (TR) signaling pathway - cell viability counter screen (AID 743064); also: nearly all actives have a fitted effect of over 50% in size; also: potency is read from the fitted curve at half-maximal effect
Procedure, shortened: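 GH3.TRE-Luc cells, 4 h pre-plating; cpd + T3 1 nM final; 37 °C 23.5 h; CellTiter-Fluor 30 min; fluorescence read.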

[9] = molecular target: Estrogen receptor (Homo sapiens) (UniProt P03372); experiment: qHTS assay to identify small molecule antagonists of the estrogen receptor alpha (ER-alpha) signaling pathway (AID 743069; active = well fitted curve in the direction sought with a large enough effect in the signal ratio in the repeat runs, not every such curve was filed as active; inconclusive = weak or mixed curves, or effect the other way; inactive = no such curve, though single readings can be large or run the other way; the % refers to the signal ratio; also: potency is read from the fitted curve at half-maximal effect)
Sequence of Estrogen receptor (Homo sapiens) (P03372 whole entry, looked up): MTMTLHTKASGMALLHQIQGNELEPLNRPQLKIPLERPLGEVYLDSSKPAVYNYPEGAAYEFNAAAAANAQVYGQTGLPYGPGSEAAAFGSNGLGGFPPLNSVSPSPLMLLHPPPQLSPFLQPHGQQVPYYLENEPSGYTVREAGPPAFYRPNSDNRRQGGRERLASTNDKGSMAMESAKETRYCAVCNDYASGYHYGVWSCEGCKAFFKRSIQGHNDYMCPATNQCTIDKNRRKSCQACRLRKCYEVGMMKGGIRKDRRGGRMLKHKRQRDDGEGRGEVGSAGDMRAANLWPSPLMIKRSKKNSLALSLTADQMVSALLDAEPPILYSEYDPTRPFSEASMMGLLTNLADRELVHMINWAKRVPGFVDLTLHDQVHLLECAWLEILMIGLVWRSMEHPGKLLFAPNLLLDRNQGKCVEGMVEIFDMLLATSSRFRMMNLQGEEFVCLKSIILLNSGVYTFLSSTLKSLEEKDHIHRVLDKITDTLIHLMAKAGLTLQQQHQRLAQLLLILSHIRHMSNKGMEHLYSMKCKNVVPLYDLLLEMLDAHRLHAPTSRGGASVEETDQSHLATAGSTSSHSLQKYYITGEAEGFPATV
Procedure, shortened: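 HEK293 ER-alpha-UAS-bla GripTite cells, held overnight in 2% charcoal-stripped FBS, 5,000 cells/well, preincubated 4 h, then compound plus 17beta-estradiol for 18 h at 37C. Beta-lactamase read by LiveBLAzer B/G FRET substrate, 2 h at room temperature.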

[10] = molecular target: Estrogen receptor (Homo sapiens) (UniProt P03372); experiment: qHTS assay to identify small molecule agonists of the estrogen receptor alpha (ER-alpha) signaling pathway (AID 743075; calls by dose curve; also: potency is read from the fitted curve at half-maximal effect)
[11] = qHTS assay to identify small molecule antagonists of the estrogen receptor alpha (ER-alpha) signaling pathway using the BG1 cell line - cell viability counter screen (AID 743081);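 also: compound given together with 17beta-estradiol as the ER stimulus; nearly all actives have a fitted effect of over 45% in size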; also: potency is read from the fitted curve at half-maximal effect
[12] = molecular target: Aromatase (Homo sapiens) (UniProt P11511); experiment: qHTS assay to identify aromatase inhibitors (AID 743083); also: nearly all actives have a fitted effect of over 55% in size; also: potency is read from the fitted curve at half-maximal effect
Sequence of Aromatase (Homo sapiens) (P11511 whole entry, looked up): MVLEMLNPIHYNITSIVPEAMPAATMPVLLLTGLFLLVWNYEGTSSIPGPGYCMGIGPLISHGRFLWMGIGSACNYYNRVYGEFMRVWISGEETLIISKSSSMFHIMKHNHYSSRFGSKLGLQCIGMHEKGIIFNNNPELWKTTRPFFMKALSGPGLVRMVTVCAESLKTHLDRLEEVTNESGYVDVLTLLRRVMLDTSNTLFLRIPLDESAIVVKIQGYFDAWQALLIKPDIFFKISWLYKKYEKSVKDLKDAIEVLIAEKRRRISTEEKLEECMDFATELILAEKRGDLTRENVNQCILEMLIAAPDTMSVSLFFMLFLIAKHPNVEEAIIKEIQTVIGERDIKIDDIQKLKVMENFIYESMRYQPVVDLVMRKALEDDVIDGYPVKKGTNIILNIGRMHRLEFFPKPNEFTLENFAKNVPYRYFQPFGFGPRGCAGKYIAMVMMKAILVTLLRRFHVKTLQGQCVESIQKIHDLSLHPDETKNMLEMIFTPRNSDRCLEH

[13] = qHTS assay to identify small molecule antagonists of the androgen receptor (AR) signaling pathway - cell viability counter screen (AID 743033; also: nearly all actives have a fitted effect of over 45% in size)
[14] = qHTS assay to identify small molecule antagonists of the thyroid receptor (TR) signaling pathway (AID 743065); also: series mostly up to about 70 µM; nearly all actives have a fitted effect of over 55% in size
Procedure, shortened: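 GH3.TRE-Luc rat pituitary cells (two TREs driving luciferase) were dosed with compound, then stimulated with 1 nM T3 (final) for 23.5 h at 37 C. ONE-Glo luminescence was the read-out, with CellTiter-Fluor fluorescence as the cytotoxicity counter-screen.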

[15] = tested on: thyroid hormone receptor (rat, GH3 cells); experiment: qHTS assay to identify small molecule agonists of the thyroid receptor (TR) signaling pathway (AID 743066; calls by dose curve)
[16] = molecular target: Estrogen receptor (Homo sapiens) (UniProt P03372); experiment: qHTS assay to identify small molecule agonists of the estrogen receptor alpha (ER-alpha) signaling pathway using the BG1 cell line (AID 743079); also: nearly all actives have a fitted effect of over 20% in size
[17] = qHTS assay to identify small molecule antagonists of the estrogen receptor alpha (ER-alpha) signaling pathway using the BG1 cell line (AID 743080; calls by dose curve;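 also: BG1 cells stimulated with 17beta-estradiol alongside compound; series mostly up to about 70 µM; nearly all actives have a fitted effect of over 25% in size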)
Procedure, shortened: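 BG1-Luc-4E2 cells (endogenous full-length ER-alpha, stable 4×ERE-luciferase) were starved 5 days in phenol-red-free medium with 10% charcoal-stripped FBS, plated 24 h, then given compound plus 17beta-estradiol for 21.5 h at 37 C; ONE-Glo luminescence read after 30 min.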

[18] = qHTS assay to identify small molecule antagonists of the estrogen receptor alpha (ER-alpha) signaling pathway - cell viability counter screen (AID 743074; calls by dose curve;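 also: HEK293 cells carrying ER-alpha-UAS-bla reporter stimulated with 17beta-estradiol; nearly all actives have a fitted effect of over 45% in size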)
[19] = qHTS assay for identifying genotoxic compounds that show differential cytotoxicity against isogenic chicken DT40 cell lines with known DNA damage response pathways - Rev3 mutant cell line (AID 743014); also: nearly all actives have a fitted effect of over 55% in size

SMILES	Potency [1]	Potency [2]	Potency [3]	Potency [4]	Potency [5]	Potency [6]	Potency [7]	Potency [8]	Potency [9]	Potency [10]	Potency [11]	Potency [12]	Potency [13]	Potency [14]	Potency [15]	Potency [16]	Potency [17]	Potency [18]	Potency [19]
CC(=O)[C@]1(O)Cc2c(O)c3c(c(O)c2[C@@H](O[C@H]2C[C@H](N)[C@H](O)[C@H](C)O2)C1)C(=O)c1ccccc1C3=O	3.01 µM (active)	0.0211 µM (active)	0.0033 µM (active)	3.38 µM (active)	inactive	15 µM (active)	0.422 µM (active)	0.119 µM (active)	4.77 µM [inconclusive] (active)	3.38 µM [inconclusive] (active)	3.35 µM (active)	3.35 µM (active)	–	–	–	–	–	–	–
CC(C)C[C@@H](NC(=O)[C@@H](O)[C@H](N)Cc1ccccc1)C(=O)O	inactive	inactive	inactive	–	–	inactive	–	1.68 µM (active)	–	inactive	2.37 µM (active)	inactive	inactive	inactive	inactive	inactive	inactive	–	–
CC(=O)Nc1ccc(OC(C)=O)cc1	inactive	inactive	inactive	–	–	inactive	–	–	–	–	inactive	–	inactive	inactive	inactive	–	–	inactive	–
CC1CCCC(C)N1NC(=O)c1ccc(Cl)c(S(N)(=O)=O)c1 (centres undefined)	inactive	inactive	inactive	–	–	inactive	–	inactive	inactive	inactive	inactive	inactive	inactive	inactive	inactive	inactive	inactive	inactive	–
Nc1nc(/C(=C/CC(=O)O)C(=O)N[C@@H]2C(=O)N3C(C(=O)O)=CCS[C@H]23)cs1	inactive	inactive	inactive	–	–	inactive	–	inactive	inactive	inactive	inactive	inactive	inactive	inactive	inactive	inactive	inactive	inactive	–
O=C1c2ccccc2CN2C(=O)c3ccccc3CN12	inactive	inactive	inactive	–	–	inactive	–	inactive	inactive	inactive	inactive	inactive	inactive	inactive	inactive	inactive	inactive	inactive	–
OCC1(CO)COC(C(Cl)(Cl)Cl)OC1	inactive	inactive	inactive	–	–	inactive	–	inactive	inactive	inactive	inactive	inactive	inactive	inactive	inactive	inactive	inactive	inactive	–
c1ccc(-n2cnnn2)cc1	inactive	inactive	inactive	–	–	inactive	–	inactive	–	–	inactive	inactive	inactive	inactive	inactive	–	–	inactive	–
N#Cc1c(N(CC(=O)O)CC(=O)O)sc(C(=O)O)c1CC(=O)O	inactive	inactive	inactive	–	–	inactive	–	inactive	inactive	inactive	inactive	inactive	inactive	–	inactive	–	inactive	inactive	–
NC(=O)c1cc[n+](CC2=C(C(=O)O)N3C(=O)[C@@H](NC(=O)C(c4ccccc4)S(=O)(=O)[O-])[C@H]3SC2)cc1 (some centres undefined)	inactive	inactive	–	inactive	inactive	inactive	inactive	inactive	–	–	inactive	inactive	–	–	inactive	–	–	inactive	–
O=C1CCC(c2ccccc2)(C2CCN(Cc3ccccc3)CC2)C(=O)N1 (centres undefined)	inactive	–	–	–	–	inactive	–	–	inactive	inactive	inactive	inactive	inactive	–	inactive	inactive	inactive	inactive	–
CCOC(=O)Cc1ccc(-c2ccccc2)cc1	inactive	–	inactive	–	–	inactive	–	inactive	inactive	inactive	inactive	inactive	inactive	inactive	inactive	inactive	inactive	inactive	inactive
N=C(N)n1cccn1	inactive	inactive	inactive	–	–	inactive	–	inactive	inactive	inactive	inactive	inactive	–	–	inactive	inactive	inactive	inactive	–
O=P(O)(O)C(O)(Cn1ccnc1)P(=O)(O)O	inactive	inactive	inactive	–	–	inactive	–	inactive	inactive	inactive	inactive	inactive	–	inactive	inactive	inactive	inactive	inactive	–
Cc1cn([C@H]2C[C@H](O)[C@@H](CO)O2)c(=O)[nH]c1=O	inactive	inactive	inactive	–	–	inactive	–	–	inactive	inactive	inactive	inactive	–	–	–	inactive	inactive	inactive	–
CN(C/C=C/c1ccccc1)Cc1cccc2ccccc12	inactive	26.6 µM (active)	26.6 µM (active)	–	–	inactive	–	–	inactive	inactive	inactive	inactive	–	–	inactive	inactive	inactive	inactive	–
O=C(O)c1cc(=O)c2c3nc4ccccc4oc-3cc(=O)c2[nH]1	inactive	–	–	–	–	–	–	inactive	–	–	inactive	inactive	inactive	inactive	inactive	–	–	inactive	inactive
